Compounds without any hit were thinned out: in the full panel of roughly 83,000, 20% have a hit.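 Percent growth is the endpoint: 0 to 100 indicates growth inhibition (40 means 60% inhibition), 0 means no net growth, and negative values indicate cell death.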 Unmarked numbers belong to inactive results. Calls of active or inactive are those of the source. The calls were made as follows: active = growth percent below 10; inactive = the rest.

This is an account of results in PubChem BioAssay (NCI).

Holding throughout (assay): NCI-60 one-dose screen, 48 h (100 = growth as untreated, 0 = no growth, -100 = all killed)
Settings in all cases: 10 µM unless noted

Test [1] relates to SN12C renal.
Test [2] has as its system UO-31 renal.
Test [3] deals with TK-10 renal.
Test [4] concerns ACHN renal.
The subject of test [5] is CAKI-1 renal.
For test [6], the system named is A498 renal.
The subject of test [7] is CCRF-CEM leukemia.
Test [8] deals with MOLT-4 leukemia.
The subject of test [9] is SR leukemia.

Turning to `CCOC(=O)c1cc2c(n1Cc1cc(OC)cc(OC)c1)-c1oncc1CCC2`, the growth was 38.3% in [1]; 18.5% in test [2]; 56.6% in [3]; 37.6% in [4]; 42.2% in test [5]; -14.5% (active) in [6]. The growth is 9.16% (active) in test [7], 18% in test [8] and 9.52% (active) in [9].
As to `CC1(C)CC2(C)OC2C2(C1)N=NC(=Nc1ccccc1)O2` (stereo not given), the growth is 61.9% in test [1]; 20.8% in test [2]; 13.6% in [3]; 21.2% in test [4]; 57.4% in [5]; 125% in [6]. Also, the values for the growth in [7], in test [8] and in [9] were 10.7%, 19.9% and 11.3%, respectively.
For the compound `CCOc1ccc(Nc2ccnc3cc(Cl)ccc23)cc1`, the growth is 7.43% (active) in test [1]; -12.8% (active) in test [2]; 7.11% (active) in test [3]; 10.9% in test [4]; 2.27% (active) in [5]; -19.5% (active) in [6]. The growth in [7] was 3.77% (active); in test [8] it was 4.04% (active); in test [9], 0.437% (active).
As to `COc1ccccc1N1C(=N)S/C(=C\c2ccc(OCc3ccccc3F)cc2)C1=O`, the growth in test [1] was 80.7%; in [2] it was 59.2%; in [3], 104%; in [4], 69.6%; in [5], 81.6%; in test [6], 82%. The growth in test [7] was 65.8%; in test [8], 53%; in [9], 73.4%.
`CCOC(=O)c1cc2c(n1Cc1ccccc1)-c1oncc1CCC2`: the growth was 82.2% in test [1]; 62.5% in test [2]; 114% in test [3]; 83.8% in [4]; 74% in test [5]; 74.7% in [6]. For the same compound, the growth in test [7] is 66.4%; in test [8], 72%; in [9] it was 14.1%.
Take `O=C(O)CCC(=O)c1ccc(C2CCCCCC2)cc1`: the growth is 99.5% in test [1]; 80.4% in [2]; 99.1% in test [3]; 97.1% in test [4]; 97.4% in test [5]; 89.2% in [6]. Besides, the growth was 101% in [7], 87.3% in test [8] and 93.8% in test [9].
Consider `CCCCc1ccc(NS(=O)(=O)c2cc3c4c(c2)CCN4C(=O)CC3)cc1`, for which the growth in test [1] is 9.46% (active); in test [2], 5.85% (active); in test [3], 33.8%; in test [4], 15.5%; in test [5] it was 9.87% (active); in test [6], -27.7% (active). For the same compound, the growth was 5.87% (active) in [7], 1.64% (active) in test [8] and 3.07% (active) in test [9].
For the compound `COc1ccc(Cn2c(Br)c3c(c2-c2cc(OC)c(OC)c(OC)c2)CCc2sc(NC(C)=O)nc2-3)cc1`, the growth in [1] is 71.9%; in test [2], 13.9%; in [3] it was 70.6%; in [4], 53.7%; in [5] it was 44%; in test [6], 21.5%. In addition, the growth was 16.9% in test [7], 45.1% in test [8] and 14.3% in test [9].
On to `COc1ccc(/C=C2\NC(=O)NC2=O)cc1O`, for which the growth in test [1] was 99.7%; in test [2], 106%; in [3], 109%; in test [4], 105%; in test [5] it was 85.6%; in [6] it was 91.2%. The growth was 97.6% in test [7], 99.5% in test [8] and 102% in test [9].
Turning to `CCn1c(SCC(=O)Nc2cc(C(F)(F)F)ccc2Cl)nc2ccccc2c1=O`, the growth was 57.1% in test [1]; 22.7% in [2]; 33.7% in [3]; 39.1% in test [4]; 48.4% in test [5]; 35.6% in test [6]. In addition, the growth was -3.31% (active) in [7], -7.72% (active) in [8] and -16.2% (active) in test [9].
As to `C1=CC2(C=C1)OC21CCC2(C=CC3(C2)OC3C2CCCCC2)CC1` (stereo not given), the growth in test [1] is 105%; in test [2], 96.8%; in test [3] it was 113%; in [4], 104%; in test [5], 93.6%; in test [6] it was 97.2%. The values for the growth in test [7], in test [8] and in test [9] were 97.1%, 95.6% and 90.7%, respectively.
As for `Cc1ccc(Nc2nc(N)c3ccccc3n2)cc1Cl`, the growth in test [1] is 65.4%; in [2], 57.2%; in test [3], 81.5%; in [4] it was 64.4%; in test [5], 39.7%; in test [6] it was 72.3%. In addition, the growth in test [7] was 48.3%; in test [8] it was 48.9%; in [9], 1.13% (active).
In the case of `CCOc1c(Br)cc(C2C(C(=O)OC)=CN(C)C=C2C(=O)OC)cc1OC`, the growth in test [1] is 78%; in test [2], 38.2%; in test [3], 69.3%; in test [4], 64.4%; in [5], 75.8%; in test [6], 99%. Moreover, the growth in [7] is 72.7%; in test [8] it was 59.6%; in [9] it was 8.75% (active).
Turning to `O=c1cc(NC2CCN(CCCc3ccccc3)CC2)c2cc(Cl)ccc2o1`, the growth in test [1] is 6.09% (active); in [2], -10.4% (active); in test [3], -13.9% (active); in [4], 10.3%; in test [5], -10.6% (active); in test [6], -19% (active). Further, the growth in test [7] was 3.59% (active); in [8], 1.27% (active); in [9], -11.4% (active).
Regarding `COc1ccc(-c2cn3c(C(=O)Nc4ccccc4Cl)c(-c4ccccc4)c4c3n2CCCC4)cc1`, the growth in test [1] was 82.7%; in test [2] it was 62.8%; in [3], 72.2%; in test [4], 80.9%; in test [5] it was 81.6%; in test [6], 74.9%. The growth is 66% in [7], 69.8% in [8] and 62.8% in [9].
